For 17 molecules, inhibition results are on record in ChEMBL document CHEMBL1961873, “Compounds: GSK PKIS; Assays: Nanosyn kinase panel” (2012).

In assay [1] the target is 5'-AMP-activated protein kinase catalytic subunit alpha-2 (Homo sapiens) (UniProt P54646). The note with it: at 1 µM.
Assay [2] has as its target T1, NUAK family SNF1-like kinase 1 (Homo sapiens) (UniProt O60285).
T1 sequence (whole entry): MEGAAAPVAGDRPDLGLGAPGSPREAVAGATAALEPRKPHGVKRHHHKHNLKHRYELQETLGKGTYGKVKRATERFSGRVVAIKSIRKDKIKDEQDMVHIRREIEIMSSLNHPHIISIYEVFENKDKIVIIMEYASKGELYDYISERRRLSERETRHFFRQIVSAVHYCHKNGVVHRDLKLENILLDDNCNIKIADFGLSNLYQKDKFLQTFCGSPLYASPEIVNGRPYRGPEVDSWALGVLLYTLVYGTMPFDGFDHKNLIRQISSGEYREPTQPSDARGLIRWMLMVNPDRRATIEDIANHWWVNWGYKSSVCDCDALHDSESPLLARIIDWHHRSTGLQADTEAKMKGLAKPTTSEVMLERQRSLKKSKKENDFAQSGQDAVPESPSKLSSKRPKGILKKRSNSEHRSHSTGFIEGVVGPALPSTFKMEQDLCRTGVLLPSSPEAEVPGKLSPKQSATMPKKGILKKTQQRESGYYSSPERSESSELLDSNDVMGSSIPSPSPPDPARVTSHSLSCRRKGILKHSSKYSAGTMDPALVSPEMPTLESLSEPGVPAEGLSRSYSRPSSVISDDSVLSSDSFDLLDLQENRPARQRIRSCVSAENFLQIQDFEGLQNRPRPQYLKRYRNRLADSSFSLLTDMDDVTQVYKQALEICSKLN
The note with it: at 0.1 µM.

Assay [3] addresses T1, NUAK family SNF1-like kinase 1 (Homo sapiens). The note with it: at 1 µM.
Assay [4] concerns the target T2, Serine/threonine-protein kinase BRSK1 (Homo sapiens) (UniProt Q8TDC3).
T2 sequence (whole entry): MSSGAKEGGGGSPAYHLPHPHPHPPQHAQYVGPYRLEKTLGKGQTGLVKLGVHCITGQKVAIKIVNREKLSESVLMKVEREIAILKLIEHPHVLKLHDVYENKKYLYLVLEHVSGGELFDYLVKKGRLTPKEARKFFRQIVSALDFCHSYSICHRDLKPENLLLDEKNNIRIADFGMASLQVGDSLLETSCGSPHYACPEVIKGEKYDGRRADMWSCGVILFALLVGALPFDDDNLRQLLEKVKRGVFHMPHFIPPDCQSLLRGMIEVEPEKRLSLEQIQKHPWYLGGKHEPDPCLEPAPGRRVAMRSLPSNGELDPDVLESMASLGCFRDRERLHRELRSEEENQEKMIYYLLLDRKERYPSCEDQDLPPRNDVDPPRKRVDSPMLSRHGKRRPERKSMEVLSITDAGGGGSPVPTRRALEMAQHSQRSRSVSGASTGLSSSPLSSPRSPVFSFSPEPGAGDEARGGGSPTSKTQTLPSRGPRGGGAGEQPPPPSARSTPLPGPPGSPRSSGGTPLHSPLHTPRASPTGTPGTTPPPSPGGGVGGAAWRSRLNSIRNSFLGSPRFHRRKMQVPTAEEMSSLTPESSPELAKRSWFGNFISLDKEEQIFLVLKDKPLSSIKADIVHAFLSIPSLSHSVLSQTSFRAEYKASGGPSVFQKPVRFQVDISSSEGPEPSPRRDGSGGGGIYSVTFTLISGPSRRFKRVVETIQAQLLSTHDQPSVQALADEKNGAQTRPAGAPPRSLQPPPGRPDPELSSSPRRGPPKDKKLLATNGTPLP
The note with it: at 0.1 µM.

The target in assay [5] is T2, Serine/threonine-protein kinase BRSK1 (Homo sapiens). Particulars: at 1 µM.
Assay [6] deals with T3, Serine/threonine-protein kinase BRSK2 (Homo sapiens) (UniProt Q8IWQ3).
T3 sequence (whole entry): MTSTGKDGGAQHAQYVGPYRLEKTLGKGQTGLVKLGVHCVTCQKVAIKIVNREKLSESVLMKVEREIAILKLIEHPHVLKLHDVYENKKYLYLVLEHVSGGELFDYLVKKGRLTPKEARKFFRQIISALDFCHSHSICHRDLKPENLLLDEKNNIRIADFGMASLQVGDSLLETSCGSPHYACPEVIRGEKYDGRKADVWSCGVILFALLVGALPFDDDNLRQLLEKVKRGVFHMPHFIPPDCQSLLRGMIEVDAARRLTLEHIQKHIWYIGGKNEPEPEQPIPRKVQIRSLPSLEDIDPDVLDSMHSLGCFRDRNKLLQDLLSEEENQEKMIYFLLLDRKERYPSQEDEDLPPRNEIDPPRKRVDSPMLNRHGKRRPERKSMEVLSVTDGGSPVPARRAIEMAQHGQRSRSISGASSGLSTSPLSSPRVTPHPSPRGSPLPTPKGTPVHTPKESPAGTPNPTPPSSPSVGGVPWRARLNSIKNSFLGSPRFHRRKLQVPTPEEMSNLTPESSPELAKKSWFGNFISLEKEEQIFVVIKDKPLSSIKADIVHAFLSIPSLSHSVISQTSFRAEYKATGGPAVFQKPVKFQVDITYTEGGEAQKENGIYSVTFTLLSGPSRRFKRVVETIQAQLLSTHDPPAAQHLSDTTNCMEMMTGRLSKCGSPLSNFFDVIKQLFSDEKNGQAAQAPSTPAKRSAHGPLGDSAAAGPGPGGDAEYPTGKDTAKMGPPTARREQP
Particulars: at 0.1 µM.

Assay [7] has as its target T3, Serine/threonine-protein kinase BRSK2 (Homo sapiens). Particulars: at 1 µM.
The target of assay [8] is Calcium/calmodulin-dependent protein kinase type 1D (Homo sapiens) (UniProt Q8IU85). Particulars: at 0.1 µM.
Assay [9] shares this target. The note with it: at 1 µM.
Assay [10] has as its target Calcium/calmodulin-dependent protein kinase type II subunit alpha (Homo sapiens) (UniProt Q9UQM7). The note with it: at 0.1 µM.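 Note: reported values are averages (mean inhibition of CAMK2A).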

Calcium/calmodulin-dependent protein kinase type II subunit alpha (Homo sapiens), sequence (Q9UQM7 whole entry): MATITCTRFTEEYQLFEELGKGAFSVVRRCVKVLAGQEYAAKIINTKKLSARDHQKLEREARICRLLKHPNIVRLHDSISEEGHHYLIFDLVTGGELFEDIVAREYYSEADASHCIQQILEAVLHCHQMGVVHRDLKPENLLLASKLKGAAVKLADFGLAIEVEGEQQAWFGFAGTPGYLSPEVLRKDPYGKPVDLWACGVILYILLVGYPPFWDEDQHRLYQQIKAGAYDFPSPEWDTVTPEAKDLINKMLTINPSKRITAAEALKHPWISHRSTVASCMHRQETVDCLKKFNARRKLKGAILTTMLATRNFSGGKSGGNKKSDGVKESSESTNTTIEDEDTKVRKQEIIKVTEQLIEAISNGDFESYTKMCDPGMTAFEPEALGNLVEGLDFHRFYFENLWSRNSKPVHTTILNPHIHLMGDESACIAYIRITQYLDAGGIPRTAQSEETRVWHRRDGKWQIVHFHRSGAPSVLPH
Calcium/calmodulin-dependent protein kinase type 1D (Homo sapiens), sequence (Q8IU85 whole entry, looked up): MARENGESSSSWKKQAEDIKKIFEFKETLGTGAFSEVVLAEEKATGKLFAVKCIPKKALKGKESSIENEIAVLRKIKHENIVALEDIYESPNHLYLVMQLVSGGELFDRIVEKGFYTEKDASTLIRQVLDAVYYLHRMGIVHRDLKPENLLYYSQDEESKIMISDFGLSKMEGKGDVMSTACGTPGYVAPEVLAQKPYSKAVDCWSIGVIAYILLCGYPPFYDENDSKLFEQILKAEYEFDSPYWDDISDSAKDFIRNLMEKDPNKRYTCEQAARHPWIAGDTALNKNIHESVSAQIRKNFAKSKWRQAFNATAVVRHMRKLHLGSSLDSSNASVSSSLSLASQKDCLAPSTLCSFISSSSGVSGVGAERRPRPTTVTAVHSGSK
5'-AMP-activated protein kinase catalytic subunit alpha-2 (Homo sapiens), sequence (P54646 whole entry, looked up): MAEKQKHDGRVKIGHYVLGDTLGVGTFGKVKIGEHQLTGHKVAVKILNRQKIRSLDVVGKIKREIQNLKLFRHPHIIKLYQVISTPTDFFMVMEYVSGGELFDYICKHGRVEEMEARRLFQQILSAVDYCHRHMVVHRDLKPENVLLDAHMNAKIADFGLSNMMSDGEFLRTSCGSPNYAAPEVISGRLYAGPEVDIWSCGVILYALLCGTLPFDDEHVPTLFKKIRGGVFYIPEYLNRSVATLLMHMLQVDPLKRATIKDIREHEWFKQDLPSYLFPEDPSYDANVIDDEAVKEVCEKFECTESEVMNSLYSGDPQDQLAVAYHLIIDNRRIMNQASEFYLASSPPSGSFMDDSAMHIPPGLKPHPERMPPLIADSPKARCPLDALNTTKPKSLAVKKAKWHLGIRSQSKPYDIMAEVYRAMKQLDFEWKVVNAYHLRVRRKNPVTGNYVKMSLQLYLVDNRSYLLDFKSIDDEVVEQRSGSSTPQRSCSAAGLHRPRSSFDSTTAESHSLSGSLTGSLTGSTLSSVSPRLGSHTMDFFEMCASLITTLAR

The inhibition is the drop in the measured response relative to a control, in per cent. Turning to `COc1cc2c(cc1Nc1nc(Nc3ccsc3C(N)=O)c3cc[nH]c3n1)N(C(=O)CN(C)C)CCC2(C)C`, the inhibition was determined as 7.54% in [1]; 5.54% in assay [2]; 9.13% in [3]; 4.27% in assay [4]; 6.36% in [5]; 4.89% in assay [6]. In addition, the inhibition amounted to 4.71% in [7], 5.46% in assay [8], 30.8% in [9] and 4.03% in assay [10].
`Fc1ccc(-c2cc(-c3c[nH]nc3-c3ccccn3)ccn2)cc1`: the inhibition was 1.61% in assay [1]; -0.78% in assay [2]; -3.39% in [3]; -0.21% in [4]; 0.81% in [5]; 1.49% in assay [6]. In addition, the inhibition is 1.96% in [7], -2.23% in assay [8], -1.28% in assay [9] and 3.34% in assay [10].
Regarding `NS(=O)(=O)c1ccc(N/N=C2\C(=O)Nc3ccc4ncccc4c32)cc1`, the inhibition is 62.2% in assay [1]; 79.8% in assay [2]; 85.4% in assay [3]; 46% in [4]; 76% in [5]; 60.4% in assay [6]. In addition, the inhibition in assay [7] was 80.7%; in assay [8] it was 2.62%; in [9], 9.02%; in assay [10], 2.95%.
For `O=C(Nc1n[nH]c2cc(-c3ccc(F)cc3)ccc12)C1CC1`, the inhibition in assay [1] is 6.01%; in assay [2], 0.71%; in assay [3] it was 2.52%; in assay [4], 4.68%; in [5] it was 26.2%; in [6] it was 6.41%. Also, the inhibition in [7] came out at 33.5%; in assay [8], 0.43%; in [9], 1.06%; in assay [10], 0.76%.
As for `CCN(CC)S(=O)(=O)c1ccc(OC)c(Nc2ncc(-c3ccccc3)o2)c1`, the inhibition in assay [1] is 0.95%; in [2] it was 5.96%; in [3], 3.38%; in assay [4], -0.07%; in [5], 0.94%; in assay [6] it was 3.36%. Further, the inhibition was 6.08% in assay [7], 0.13% in assay [8], -0.06% in assay [9] and 3.02% in assay [10].
In the case of `CC(=O)Nc1cccc(C#Cc2cncnc2Nc2ccc(OCc3cccc(F)c3)c(Cl)c2)c1`, the inhibition in assay [1] amounted to 2.19%; in assay [2], 1.95%; in assay [3] it was 7.23%; in [4] it was 2.55%; in assay [5] it was 1.82%; in [6], 1.34%. The inhibition in assay [7] was 0.36%; in assay [8] it was 2.97%; in assay [9], 3.77%; in assay [10], 4.42%.
Regarding `COc1cc2ncn(-c3cc(OCc4ccccc4C(F)(F)F)c(C(=O)N(C)C)s3)c2cc1OC`, the inhibition in assay [1] was 1.18%; in [2], 1.04%; in assay [3] it was 14.8%; in assay [4] it was -0.38%; in assay [5], 2.7%; in assay [6], 0.49%. Moreover, the inhibition was 8.59% in assay [7], -0.9% in [8], 0.6% in assay [9] and -1.75% in assay [10].
As for `Cc1ccc2c(-c3ccnc(Nc4ccccc4)n3)c(-c3ccc(F)cc3)nn2n1`, the inhibition in [1] is 3.36%; in assay [2], 1.74%; in assay [3] it was 6.31%; in assay [4] it was 1.47%; in assay [5] it was 1.77%; in assay [6], 1.27%. In addition, the inhibition in [7] was determined as 0.62%; in assay [8], 0.93%; in assay [9], 1.34%; in assay [10], 4.27%.
`CNC(=O)c1cc(-c2ccc(F)cc2)cc(-c2ccc(S(=O)(=O)N3CCCC3)cc2)c1N`: the inhibition in assay [1] was 2.93%; in assay [2] it was 1.2%; in assay [3], 1.2%; in [4], 1.39%; in assay [5] it was -2.02%; in assay [6], 0.91%. The inhibition in assay [7] is 2.02%; in [8], -0.49%; in assay [9], 1.09%; in [10], 0.94%.
Turning to `CCn1c(-c2nonc2N)nc2c(C#CC(C)(C)O)nc(OC[C@H](N)c3ccccc3)cc21`, the inhibition was 15% in assay [1]; 7% in assay [2]; 47.3% in [3]; 0.45% in assay [4]; 1.15% in [5]; -0.02% in assay [6]. Also, the inhibition in assay [7] stood at 5.58%; in assay [8] it was 0.96%; in assay [9], 4.5%; in assay [10] it was 2.34%.
Consider `CC(C)(CO)CNC(=O)c1ccc2c(c1)/C(=N/Nc1ccc(S(N)(=O)=O)cc1)C(=O)N2`, for which the inhibition was 33.7% in assay [1]; 19.7% in [2]; 58.6% in assay [3]; 6.46% in assay [4]; 37.7% in [5]; 11.6% in assay [6]. Further, the inhibition was 52.2% in assay [7], 0.39% in [8], 1.92% in assay [9] and -0.2% in assay [10].
`CC1=C(C(=O)Nc2cc(Cl)c3[nH]ncc3c2)C(c2ccc(C(F)(F)F)cc2)CC(=O)N1` (stereo not given): the inhibition in [1] came out at 16.3%; in [2] it was 1.17%; in assay [3], 5.4%; in assay [4] it was 0.02%; in assay [5], 3.03%; in assay [6], 1.64%. The inhibition is 8.61% in assay [7], -0.28% in assay [8], 1.73% in [9] and 1.03% in [10].
On to `COc1ccc(CNC(=O)c2ccc(-c3cc(-c4nnc(C)o4)ccc3C)cc2)cc1`, for which the inhibition in assay [1] is 2.36%; in assay [2], 2.93%; in assay [3] it was 5.45%; in assay [4], 0.61%; in assay [5], 8.76%; in assay [6], 3.42%. The inhibition in assay [7] is 13%; in assay [8], 1.11%; in assay [9], -0.23%; in [10], 1.23%.
As for `COc1cc(/C=N/Nc2ncnc3[nH]ncc23)ccc1O`, the inhibition in assay [1] came out at 20.2%; in [2], 6.98%; in [3], 27.6%; in [4] it was 1.12%; in assay [5], 18%; in assay [6] it was 4.62%. For the same molecule, the inhibition in assay [7] stood at 22.9%; in [8] it was 1.07%; in assay [9], 5.49%; in [10] it was 2.62%.
In the case of `CCn1c(-c2nonc2N)nc2ccccc21`, the inhibition amounted to 4.49% in [1]; 1.56% in assay [2]; 10.1% in assay [3]; 2.54% in assay [4]; 8.27% in [5]; 1.85% in assay [6]. For the same molecule, the inhibition in assay [7] was determined as 9.49%; in assay [8], 1.89%; in assay [9], 2.35%; in assay [10], 4.29%.
For `Cc1ccc(O)cc1Nc1ccnc2cc(-c3ccccn3)ccc12`, the inhibition in [1] came out at 6.05%; in [2], 4.17%; in [3] it was 7.44%; in assay [4], 3.63%; in assay [5] it was 5.99%; in assay [6], 3.25%. Besides, the inhibition in [7] came out at 3.89%; in assay [8], 1.22%; in [9], 1.32%; in [10], 6.72%.
For the molecule `CS(=O)(=O)CCNCc1coc(-c2ccc3ncnc(Nc4ccc(OCc5ccccc5)cc4)c3c2)c1`, the inhibition was 4.29% in assay [1]; 2.46% in assay [2]; 3.61% in assay [3]; 1.86% in assay [4]; -1.55% in assay [5]; 1.32% in [6]. The inhibition in [7] is 3.39%; in assay [8], 0.92%; in [9], 2.2%; in assay [10], 2.93%.
